Data from PubChem BioAssay AID504332 (National Center for Advancing Translational Sciences (NCATS), 2011).
“And” between values parts separate entries of the source, which are not always exact repeats. Equal values may be shown once. About 31,000 (8.9%) of roughly 350,000 compounds were called active. Another 15% or so got no clear call; they are omitted. Calls come from the whole dose curve; as a rule, active = well fitted inhibition curve with a large enough effect; inconclusive = small, poorly fitted or top-dose-only effect; inactive = no such curve, though single readings can be large or run the other way. The sample as a whole holds a higher share of actives than the screen did. A structure can be active in one record and inactive in another.

Each molecule was assayed against Histone-lysine N-methyltransferase EHMT2 (Homo sapiens) (UniProt Q96KQ7) (assay: qHTS Assay for Inhibitors of Histone Lysine Methyltransferase G9a). Details: G9a H3K9 monomethylation, AlphaScreen, 2 h; series mostly up to 59 µM.
In short: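 Chemiluminescent proximity detection of H3K9 monomethylation, read after 10 min bead incubation in the dark. Reaction: 20 nM G9a, 500 nM biotin-H3K9 peptide, 20 uM SAM cofactor, 2 h, room temperature, following 15 min enzyme-compound preincubation.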
% is set by controls: 0 for no effect and ±100 for the full control effect; potency is the fitted concentration of half-maximal effect.
Note: nearly all actives have a fitted effect of over 75% in size.

Sequence of Histone-lysine N-methyltransferase EHMT2 (Homo sapiens) (Q96KQ7 913-1193 limits assumed): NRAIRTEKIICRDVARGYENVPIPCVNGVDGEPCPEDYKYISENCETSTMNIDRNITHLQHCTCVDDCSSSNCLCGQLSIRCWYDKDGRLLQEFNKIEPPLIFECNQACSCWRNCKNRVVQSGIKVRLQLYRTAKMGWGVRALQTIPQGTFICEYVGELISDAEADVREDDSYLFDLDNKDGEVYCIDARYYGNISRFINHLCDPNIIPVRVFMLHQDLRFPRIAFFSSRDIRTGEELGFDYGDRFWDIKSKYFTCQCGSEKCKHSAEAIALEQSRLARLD

Potency, active:
O=C(O)[C@@H](S)[C@H](S)C(=O)O 6.31 µM
COc1ccc2c(CC(=O)OCC(=O)Nc3ccccc3[N+](=O)[O-])coc2c1 11.2 µM
CN1CCN(c2ccccc2NC(=O)COc2ccc(C3CCCCC3)cc2)CC1 39.8 µM
Cc1ccc(OCc2n[nH]c(=S)n2-c2ccccc2)cc1 1.58 µM
CCCCN(C)C(=O)C1CCN(Cc2ccccn2)CC1 5.62 µM
COc1ccc(C2/C(=C(/O)c3ccc(OC(C)C)cc3)C(=O)C(=O)N2CCCN2CCOCC2)cc1 (stereo not given) 44.7 µM
Cc1ccc(-c2nn(-c3ccccc3)cc2/C=C2\SC(=S)N(CCCCCC(=O)O)C2=O)o1 3.98 µM
Cc1ccc(-c2nc3ccccn3c2Nc2c(C)cccc2C)o1 12.6 µM
COc1ccc(NC(=O)CN(C)C(=O)c2cc(-c3ccc(C)o3)nc3ccccc23)cc1 4.47 µM
Cc1ccc(C(=O)O)cc1-c1ccc(/C=C2\SC(=O)N(CC(=O)Nc3ccc4c(c3)OCO4)C2=O)o1 15.8 µM
Cc1c(C)c(C)c2[nH]c(=S)[nH]c2c1C 1.12 µM
Cc1ccc(S(=O)(=O)N2CCC(N3CCCCCC3)CC2)cc1 10 µM
Cc1ccc(Cl)cc1NC(=S)N(CCN(C)C)Cc1cccs1 39.8 µM
Fc1ccc(COc2cccc(-c3n[nH]c(=S)o3)c2)cc1 5.01 µM
C=CCOc1c(CNn2cn[nH]c2=S)cccc1OC 20 µM
O=S(=O)(c1ccc(F)cc1)N1CCN(Cc2ccccc2C(F)(F)F)CC1 10 µM

Potency, inactive and 39.8 µM (active):
CC1(C)SC2C(NC(=O)COc3ccccc3)C(=O)N2C1C(=O)O (stereo not given)

Potency, inactive:
CC(C)(C)C1CCc2c(sc(NC(=O)c3ccccc3F)c2C(=O)N2CCCCC2)C1 (stereo not given)
Cc1nc2ccn(Cc3cccs3)c(=O)c2cc1C(=O)NCc1ccc(Cl)cc1
OC(C#CCN1CCOCC1)(c1ccccc1)C1CCCCC1 (stereo not given)
O=C(O)CCC(=O)Nc1ccc(N2CCOCC2)cc1
COc1ccccc1N1CCN(C(=O)C2CCN(S(=O)(=O)c3c(C)noc3/C=C/c3ccc(C)cc3)CC2)CC1
O=C(OCC(=O)N1CCOCC1)c1ccc2ccccc2c1
Cc1nn2c3ccccc3nc2n(C)c1=O
CC1=C(c2ccc(C)c(C)c2)S(=O)(=O)NC1=NCc1ccccc1Cl
O=C(Nc1cc(C(F)(F)F)ccc1Cl)c1ccc2c(c1)CCN2S(=O)(=O)c1ccccc1
CC1CCN(C(=O)COC(=O)CCC(=O)c2cccs2)CC1
Brc1ccccc1/C=N/Nc1nc2ccccc2o1
CCOc1ccc(S(=O)(=O)c2cn(Cc3ccc(OC)cc3)c3ccc(F)cc3c2=O)cc1
CCc1ccccc1NC(=O)c1sc2nc3c(cc2c1N)CN(Cc1ccccc1)CC3
O=C(CCCC(=O)N1CCN(c2cccc(Cl)c2)CC1)c1ccccc1
O=C(CSc1n[nH]c(-c2ccccc2)n1)N1CCCCC1
COc1ccc(Cl)cc1C(=O)Nc1ccc(N(C)C(C)=O)cc1
O=C1CN(C(=O)Nc2ccccc2C(F)(F)F)C(c2ccccc2)c2c(sc3c2CCCC3)N1 (stereo not given)
Cc1ccc(-c2cc(C(=O)NC3CCN(Cc4ccccc4)CC3)c3ccccc3n2)cc1
CC(=O)NCCC(=O)Nc1cc(S(=O)(=O)N2CCOCC2)ccc1N1CCOCC1
COc1ccc2oc(C(=O)NCC(Cc3ccccc3)N(C)C)c(C)c2c1 (stereo not given)
COc1ccc(Cl)cc1C(=O)OCC(=O)NCc1cccs1
CCn1c(SCC(=O)Nc2cc(C)c(Cl)cc2OC)nnc1-c1ccco1
CC(CNC(=O)c1ccc(N)cc1)NC(=O)c1ccc(N)cc1 (stereo not given)
O=c1[nH]c(SCc2ccccc2)nnc1-c1ccccc1
Cc1ccc(C)c(Cn2c(C(=O)O)c(CNCc3cccs3)c3ccccc32)c1
CCOc1ccc2nc(NCCNC(=O)C(C)(C)C)c(C)cc2c1
COc1ccc(Cc2nc3ccc(C(=O)NCC4CCOCC4)cc3o2)cc1OC
CCOC(=O)c1c(NC(=O)C2CCN(S(=O)(=O)c3ccc(Cl)cc3)CC2)sc2c1CCCC2
CCN(CC(=O)Nc1c(F)cccc1F)C(=O)c1ccc(-c2ccccc2)cc1
Cc1ccc(S(=O)(=O)NCC(=O)OCC(=O)N2CCc3ccccc32)cc1
COc1ccccc1N1CCN(CCN2C(=O)c3ccccc3C(C)(C)C2=O)CC1
Cc1cc(NCc2ccco2)n2c(nc3ccccc32)c1C#N
Cc1ccc(-c2nnc3c4ccccc4c(C)nn23)cc1NC(=O)c1cccc(Br)c1
CCSc1nnc2c(n1)OC(c1ccc(OCC(=O)O)cc1)Nc1ccccc1-2 (stereo not given)
CC1(C)NC(=O)N(CCOc2cccc(Oc3ccccc3)c2)C1=O
Cc1ccc(NC(=S)Nc2ccc(F)cc2)cc1
COc1ccc(C(=O)Nc2ccc3nc(N4CCCCC4)cc(C)c3c2)cc1OC
CCc1ccccc1NC(=O)Cc1ccc(NC(=O)N2CCCCc3ccccc32)cc1
Cc1ccc(Nc2ccc(C(N)=O)cc2[N+](=O)[O-])cc1
Cc1ccc(C)c(N2CCN(C(=O)CCCCCn3c(=S)[nH]c4ccc(N5CCOCC5)cc4c3=O)CC2)c1
COCCN(C(=O)COC(=O)Cc1cccc(OC)c1)c1c(N)n(Cc2ccccc2)c(=O)[nH]c1=O
CN1/C(=C\C(=O)c2oc3ccccc3c2N)C(C)(C)c2ccccc21
CC1CCC(NC(=O)C2c3ccccc3C(=O)N2Cc2ccc3c(c2)OCO3)CC1 (stereo not given)
COc1cc(-c2c(-c3ccc4c(c3)OCO4)noc2C)ccc1F
Cn1cc(/C=C/c2nc3ccccc3c(=O)n2-c2cccc([N+](=O)[O-])c2)c2ccccc21
Brc1ccc2c(c1)NC(c1cccnc1)=NC(c1ccccc1)=N2
Cc1ccnc(NC(=O)CCNS(=O)(=O)c2ccc(C)c(C)c2)c1
Cn1c(=O)[nH]c(=O)c2c1nc(N1CCCCCC1)n2CC(=O)c1ccccc1
Cc1cc(C)n(-c2ccc(C(=O)O)cc2[N+](=O)[O-])n1
CC(C)NC(=O)c1ccc(Cl)cc1Cl
Cc1ccccc1NC(=O)COc1cccc2c1CCNC2=O
Cc1cccc(CSc2nnc(C)c(=O)n2N)c1
COc1cc(C(=O)N2CCN(C)CC2)cc(OC)c1OC
O=C(c1cccc([N+](=O)[O-])c1)N1CCN(Cc2ccccc2)CC1
Cn1c(=O)c2c(nc(SCC(=O)Nc3ccc(F)cc3)n2Cc2ccccc2)n(C)c1=O
CCOc1ccc(Nc2nc3c(S(=O)(=O)c4cccc(Cl)c4)nnn3c3ccsc23)cc1
COc1cc(OC)cc(C(=O)Nc2cc3nn(-c4ccccc4)nc3cc2Cl)c1
CCCc1nnc(NC(=O)CCC(=O)NC2CC2)s1
Cc1ccc(S(=O)(=O)N2CCN(CC(=O)N/N=C/c3ccc(Br)s3)CC2)cc1
Cc1ccc(NC(=O)CN(C)C(=O)Cn2nnc(-c3ccccc3)n2)cc1
CC1CCCN(S(=O)(=O)c2ccc3[nH]c(=O)cc(C(=O)NCCc4ccc(Cl)cc4)c3c2)C1 (stereo not given)
COc1ccc(CC(=O)Nc2nc(-c3ccc(F)c(F)c3)cs2)cc1OC
C=CCn1c(COc2cccc3cccnc23)nnc1SCC(=O)OC
Cc1cc(C)nc(SCC(=O)c2ccc(Cl)cc2)n1

activity, negative = inhibition, inactive:
COc1ccc(C2NC(=O)N(C)C(C)=C2[N+](=O)[O-])cc1 (stereo not given) -2.62% [at 102 µM]
Cc1ccc(C2CC2C(=O)NN)cc1 (stereo not given) 8.33% [at 102 µM]
CC[C@@]12C(=O)N(c3ccccc3)C(=O)N1[C@H](c1ccc(Br)cc1)[C@@H]1C(=O)N(C(C)(C)C)C(=O)[C@@H]12 53.8% [at 2.33 µM]
O=C(NCCCN1CCCC1=O)c1cccc(S(=O)(=O)NCc2ccccc2)c1 -27% [at 102 µM]
Cc1cc(N2CCN(S(=O)(=O)c3ccc(C)c(C)c3)CC2)c2ccccc2n1 22.6% [at 12.7 µM]
COc1ccc(C23NCCN2C(=O)c2ccccc23)cc1 (stereo not given) 28.2% [at 102 µM]
Cc1ccccc1OCC(=O)Nc1ccc2c(c1)ncn2C -10.2% [at 0.501 µM]
CC(=O)Nc1cccc(-c2csc(Nc3cccc(C)n3)n2)c1 -3.54% [at 0.0925 µM]
COc1ccc(Cl)cc1NC(=O)CN(C)C(=O)c1cc(-c2cccs2)nn1-c1ccccc1 8.22% [at 0.501 µM]
CSc1ccccc1OCc1cc(C(=O)N(C)CCc2c(C)n[nH]c2C)no1 43.1% [at 0.0925 µM]
COc1cccc(N2CC(NS(=O)(=O)c3ccc(Cl)cc3)CC2=O)c1 (stereo not given) -30.1% [at 102 µM]
CCOc1ccc(CCNC(=O)COC(=O)c2c(OC)cccc2OC)cc1OCC -6.24% [at 2.33 µM]
CC(=O)N(OCc1ccc(OC(C)C)c(Cl)c1)C(C)=O -0.368% [at 102 µM]
O=C(O)c1cc2c(cc1NC(=O)c1c(F)cccc1Cl)OCCCO2 -15.3% [at 102 µM]
